Bioassay records (PubChem BioAssay)
Most compounds without a hit are left out; they make up all but 2.2% or so of the library.
C8 TRAIL sens = caspase-8 TRAIL sensitization | NB7+C8 cells + TRAIL, ATPlite viability luminescence | inhibition (viability loss, TRAIL sensitization), % at 10 µM | 1% of 360,000 active | AID 624354;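 active means compounds causing at least 50% loss of cell viability in the single-dose screen, relative to plate controls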
hiPSC survival = enhancers of human iPSC single-cell survival | hiPSC single-cell survival, ATPlite luminescence; 100% = ROCK inhibitor wells, 0% = DMSO | survival enhancement, % at 20 µM | 0.044% of 360,000 active; in the data active means survival enhancement above about 18%;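 further: cells exposed to compounds for 16 hours before the ATP read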
KKLEB cytotox = CF airway cell cytotoxicity counter-screen; KKLEB CF airway cells viability, ATPlite luminescence, overnight; active compounds read low; cells stimulated with P. aeruginosa culture filtrate; activity change (cytotoxicity), % at 5 µM; 0.36% of 360,000 active;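 active means corrected activity change at or below -50% at 5 µM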
CF NFkB block = cystic fibrosis NF-kB activation inhibition; 0.86% of 360,000 active; KKLEB NF-kB-GFP reporter, PAF-induced, GFP fluorescence overnight; inhibition, % at 5 µM;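 active means at least 50% inhibition at 5 µM, scaled per plate between neutral and stimulator controls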;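 further: PAF is a Pseudomonas aeruginosa culture filtrate used as stimulus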
PPC-1+TRAIL kill = compounds killing PPC-1 cancer cells with TRAIL present (potentiator screen, no TRAIL-free arm). PPC-1 cells + TRAIL, ATPLite viability luminescence. cell killing (% activity), % at 4 µM or 5 µM. 0.41% of 220,000 active. AID 1443;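 active means cell killing above 50% in the first pass at 4 µM, then a duplicate retest at 5 µM averaging 50% or more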
HIF-2a block = blocks HIF-2a reporter activity; 786-0 RCC cells HIF-2a reporter, luciferase luminescence, overnight; inhibition, % at 18.8 µM; 0.72% of 360,000 active; AID 624352;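 active means inhibition of the luminescence signal of 40% or more relative to plate controls, in a single-dose primary screen at 18.75 µM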
A number is an active result; . = inactive; / = no result given; ! = a repeat was not active.

SMILES | C8 TRAIL sens | hiPSC survival | KKLEB cytotox | CF NFkB block | PPC-1+TRAIL kill | HIF-2a block
O=C(O)CCN1C(=O)/C(=C\c2cccc(Oc3ccccc3)c2)SC1=S | . | . | . | . | / | 72
COc1ccc(-c2nc(SCC(=O)NC3CCCCC3)n[nH]2)cc1 | . | . | . | . | / | .
O=C(O)/C=C/C(=O)NNC(=O)c1cc(-c2ccccc2)n[nH]1 | 51 | . | . | . | . | .
O=C(Nc1cccc(O)c1)c1noc2c1CCCCC2 | 60 | . | . | . | . | .
O=C(CN1C(=O)c2ccccc2C1=O)Oc1ccc(Cl)cc1 | . | . | . | . | / | .
COc1ccc2c(c1)C1OCCC1C(c1ccco1)N2 (centres undefined) | 83 | . | . | . | / | .
CN(C)c1ccc2cc(S(=O)(=O)O)cc(O)c2c1 | . | . | . | . | / | .
Cc1cccc(NC(=O)c2ccc3c(c2)OCCO3)c1 | 87 | . | . | . | / | .
c1ccc(-c2csc(Nc3ccc4c(c3)OCCO4)n2)cc1 | . | . | . | . | . | .
CCOc1cc(/C=C2\CN(C)C/C(=C\c3ccc(O)c(OCC)c3)C2=O)ccc1O | . | . | . | 63 | / | 92
O=C1/C(=C\c2ccc([N+](=O)[O-])cc2)CCc2ccccc21 | 78 | . | . | . | . | .
COC(=O)c1c(N)sc(C(=O)NCCc2ccccc2)c1C | 75 | . | . | . | / | 66
O=[N+]([O-])c1ccc(-c2cn3ccccc3n2)cc1 | . | . | . | . | / | .
COC1C=CC=C(C)C(=O)NC2=CC(=O)C(N)=C(CC(C)CC(OC)C(O)C(C)C=C(C)C1OC(N)=O)C2=O (centres undefined) | . | . | . | 64 | / | .
COc1ccc2cc(-c3cc(C(=O)OCC(=O)NC4CCS(=O)(=O)C4)c4ccccc4n3)ccc2c1 (centres undefined) | 92.5 | . | . | . | 95.3 | .
O=C(NC(=S)N1CCc2ccccc21)c1ccccc1 | 51 | . | . | . | . | .
Cc1nonc1C(=O)N/N=C/c1ccc(O)cc1O | 56 | . | . | . | / | .
COc1cccc(CC(NC(C)=O)C(=O)NC2CCN(C(=O)c3ccc(Cl)cc3)CC2)c1 (centres undefined) | . | . | . | . | / | .
Cc1cc(C(=O)CSc2nnc(N)s2)c(C)n1Cc1cccs1 | 69 | . | . | . | . | .
CCC1(OC(=O)CN(C)C)C(=O)OCc2c1cc1n(c2=O)Cc2cc3c(N)cccc3nc2-1 (centres undefined) | . | . | -56 | . | / | .
COc1ccccc1/C=C1\SC(=S)N(CCC(=O)NC2=NCCS2)C1=O | . | . | . | . | . | 72
COc1cccc(-c2cc3nc(-c4ccccc4)cc(=O)n3[nH]2)c1 | 41.0 | . | . | . | / | .
Cc1cc(C)c(C)c(S(=O)(=O)N2CCN(C(=O)C3CSC4(C)CCC(=O)N34)CC2)c1C (centres undefined) | . | . | . | . | / | .
Oc1ccc(/C=N/NC(=S)N/N=C/c2ccc(O)cc2)cc1 | . | . | . | . | . | .
COc1ccc(/C=C2\CCc3ccccc3C2=O)cc1O | 66 | . | . | . | / | .
SMILES | C8 TRAIL sens | hiPSC survival | KKLEB cytotox | CF NFkB block | PPC-1+TRAIL kill | HIF-2a block
Cc1ccc(NC(=O)c2ccccc2NS(=O)(=O)c2ccc(Cl)s2)cc1 | . | . | . | 60 | . | .
Cc1sc(-c2ccccn2)nc1OC(=O)c1ccc(Cl)c(Cl)c1 | . | 19 | . | . | . | .
COc1cc2cncc(Cc3ccccc3)c2cc1O | . | . | . | . | / | .
COc1ccccc1C(=O)NC(=S)NNC(=O)c1sc2ccccc2c1Cl | . | . | . | . | . | .
COC(=O)[C@@]12CCCCN1[C@H](c1ccc(-c3ccc(F)cc3)cc1)[C@@H]1C(=O)N(C)C(=O)[C@@H]12 | . | . | . | . | / | .
Cc1cccnc1NC(=O)c1sc2ccccc2c1Cl | 54 | . | . | . | / | .
Cc1sc2nc(C)n(/N=C/c3ccc(O)cc3)c(=O)c2c1C | 50.5 | . | . | . | . | .
O=C(COc1ccc(Cl)cc1Cl)Nc1ccccn1 | 94 | . | -92 | . | . | 81
CCOc1ccccc1NC(=O)CCC(=O)Nc1ccccc1OCC | . | . | . | . | . | .
CN(C(=O)c1cc(S(=O)(=O)N2CCOCC2)cs1)c1ccccc1 | . | . | . | . | / | .
COC(=O)C(Cc1ccccc1)NC(=O)CNC(=O)c1sc2ccccc2c1Cl (centres undefined) | . | . | . | . | / | .
COc1ccc(COC(=O)c2cc([N+](=O)[O-])ccc2N2CCOCC2)cc1F | . | . | . | 55 | / | .
N#Cc1cccc2c1-c1ccccc1/C2=N/NC(N)=O | . | . | . | . | / | .
O=C(Nc1ccc2c(c1)CCC2)c1ccc(F)cc1 | 51.8 | . | . | . | . | .
O=C(COC(=O)CCc1ccccc1)NNC(=O)c1ccccc1 | . | . | . | . | / | .
Cc1ccc(Nc2nc(CSc3nnnn3C)cs2)cc1 | 51 | . | . | . | . | .
CC1CCN(c2ccc(-c3ccc(NC(=O)C(F)(F)F)cc3)nn2)CC1 | 89 | . | . | . | / | .
Clc1ccccc1-c1nnc(-c2ccc3c(c2)OCO3)o1 | 56 | . | . | . | . | .
Cc1c(C#N)c(NC(=O)CCl)n(Cc2ccccc2)c1C | . | . | . | . | . | .
O=S(=O)(Nc1ccc(F)cc1Cl)c1ccc(-c2cnc(C3CC3)o2)cc1 | . | . | . | . | / | .
CCCC(=O)Nc1sc2c(c1C#N)CCCCC2 | . | . | . | . | . | .
Cc1ccc2nc(/C(C#N)=C\c3ccc(N4CCOCC4)o3)[nH]c2c1 | . | . | . | . | . | .
O=C(CCc1ccccc1)N1CCN(Cc2ccc(F)cc2Cl)CC1 | . | . | . | . | / | .
Nc1ncnc2oc(-c3ccco3)c(-c3ccco3)c12 | . | . | . | 53 | . | .
Cc1ccn2c(CNCC3COCCO3)c(C(=O)N3CCCCCC3)nc2c1 (centres undefined) | . | . | . | . | / | .
SMILES | C8 TRAIL sens | hiPSC survival | KKLEB cytotox | CF NFkB block | PPC-1+TRAIL kill | HIF-2a block
Cc1cc2nc(-c3ccc(SCC(=O)Nc4ccc5c(c4)OCCO5)nc3)[nH]c2cc1C | 67 | . | -54 | . | . | .
O=c1c(C=NCCN2CCNCC2)c(-c2ccccc2)[nH]n1-c1ccc([N+](=O)[O-])cc1 | / | / | / | / | . | /
COc1ccc(-c2cc(C(=O)NC3=NCCS3)c3ccccc3n2)cc1OC | . | . | . | . | . | .
O=C(OCc1cccc(C(F)(F)F)c1)c1cc(S(=O)(=O)N2CCOCC2)ccc1F | 72 | . | . | . | / | .
O=C(NCCCN1CCCC1=O)c1nnc(Cc2c(F)cccc2Cl)o1 | . | . | . | . | . | .
Nc1c(N(Cc2ccco2)C(=O)c2ccccc2F)c(=O)[nH]c(=O)n1Cc1ccccc1 | . | . | . | . | / | .
O=C(Nc1ccc2c(c1)OCCO2)c1cccc2nc3ccccc3nc12 | 60 | . | . | . | . | .
